Assay [1] concerns Human papillomavirus type 1a protein E7 (residues 44-93). Briefly: HPV1a E7 fragment binders on microarrays, primary screen, biochemical, small-molecule microarray, residues 44-93, 635 nm fluorescence (AID 1108).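 Note: E7 fragment applied at 1 µg/mL in TBST for 1 h at 4 C; score combines spot fluorescence with its signal to noise ratio.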 The note with it: small-molecule microarray binding, fluorescence 635 nm; higher = more signal.
Assay [2] is described as follows: modulators of HCV replicon luciferase signal, primary screen, HCV replication inhibitor project, Huh7 cells, luciferase reporter (AID 1109).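 Note: huh7 hepatoma cells harbouring a luciferase neomycin HCV replicon reporter; luciferase luminescence as measure of HCV replicon replication; test concentration not given here.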 The note with it: 48 h, higher = more signal. Background: Replicon systems follow genome replication, usually without infectious particles.
In assay [3] the target is Left-right determination factor 2 (Homo sapiens) (UniProt O00292). Briefly: LEFTY2 binders on small-molecule microarrays, primary screen, biochemical, small-molecule microarray, 635 nm fluorescence scan (AID 1110). The note with it: LEFTY2 binding, higher = more signal.
Left-right determination factor 2 (Homo sapiens), sequence (O00292 whole entry, looked up): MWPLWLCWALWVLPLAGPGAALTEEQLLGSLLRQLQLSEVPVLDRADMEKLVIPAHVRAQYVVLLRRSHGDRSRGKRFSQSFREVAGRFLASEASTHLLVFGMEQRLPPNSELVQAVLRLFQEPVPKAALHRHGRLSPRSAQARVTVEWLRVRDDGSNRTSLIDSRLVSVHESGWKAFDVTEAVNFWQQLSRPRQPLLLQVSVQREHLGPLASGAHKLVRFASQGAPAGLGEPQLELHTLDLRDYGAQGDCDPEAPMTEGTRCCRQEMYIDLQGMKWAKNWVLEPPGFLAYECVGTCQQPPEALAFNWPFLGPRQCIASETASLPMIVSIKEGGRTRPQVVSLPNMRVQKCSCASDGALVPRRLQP
The target of assay [4] is Calmodulin-1 (Homo sapiens) (UniProt P0DP23). Briefly: CALM1 binders on microarrays, EGTA buffer, profiling panel, biochemical, small-molecule microarray, Cy5-labelled CALM1 (AID 1111).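 Note: labelled calmodulin applied in Tris saline Tween buffer holding calcium plus EGTA and DTT.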 As to conditions: Cy5-CALM1 binding fluorescence, higher = more signal.
Assay [5] shares this target. Briefly: calcium-bound CALM1 binders on microarrays, profiling panel, artefact control for SMM control-protein annotation, biochemical, small-molecule microarray, Cy5-labelled CALM1, plus calcium (AID 1112).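 Note: score merges spot fluorescence with signal to noise from triplicate slides.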 The note with it: Cy5-CALM1 binding fluorescence, higher = more signal.
The nature of assay [6]: small-molecule microarray binders of probe aWnt5a, primary screen, biochemical, biotinylated probe, 635/667 nm fluorescence (AID 1113).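 Note: score merges 667 nm fluorescence intensity with signal-to-noise per printed feature.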 As to conditions: higher = more signal.
Assay [7] can be described thus: small-molecule microarray binders of probe aShh, primary screen, biochemical, biotinylated probe, 635/667 nm fluorescence (AID 1114).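 Note: probe is biotin-labelled aShh protein from a stem cell growth factor screen; measures binding of labelled protein to compounds printed on the slide; score merges feature fluorescence at 667 nm with signal-to-noise.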 The note with it: higher = more signal.
Assay [8] in a line: small-molecule microarray binders of probe aNog, primary screen, biochemical, biotinylated probe, 635/667 nm fluorescence (AID 1115).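 Note: probe is biotinylated aNog protein used at 0.15 µg/mL for 1 h at 4 C; z-score combines 667 nm fluorescence of each spot with its signal to noise.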 The note with it: higher = more signal.
Assay [9] has as its target Torsin-1A-interacting protein 1 (Homo sapiens) (UniProt Q5JTV8). Briefly: LAP1 binders from COS7 cell lysate, primary screen, small-molecule microarray, 635/667 nm fluorescence (AID 1116). The note with it: COS7-hLAP1 lysate binding, 635 nm fluorescence, higher = more signal.
Assay [10] deals with Alpha-bungarotoxin (Bungarus multicinctus) (UniProt P60615). Briefly: alpha-bungarotoxin binders on microarray, profiling panel, artefact control for SMM control protein annotation, biochemical, small-molecule microarray, Alexa647 label, 635/667 nm fluorescence (AID 1117). As to conditions: alpha-BTX-A647 binding fluorescence, higher = more signal.
Alpha-bungarotoxin (Bungarus multicinctus), sequence (P60615 whole entry, looked up): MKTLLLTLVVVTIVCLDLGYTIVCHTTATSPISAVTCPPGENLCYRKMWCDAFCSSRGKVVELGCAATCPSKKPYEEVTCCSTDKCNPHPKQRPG
In another assay the target is Albumin (Bos taurus) (UniProt P02769). Briefly: bovine serum albumin binders on microarray, profiling panel, artefact control for SMM control protein annotation, biochemical, small-molecule microarray, Alexa647 label, 635/667 nm fluorescence (AID 1118).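 Note: score merges 667 nm emission intensity and signal-to-noise per printed compound spot.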 The note with it: BSA-A647 binding, fluorescence 635 nm, higher = more signal.
Albumin (Bos taurus), sequence (P02769 whole entry, looked up): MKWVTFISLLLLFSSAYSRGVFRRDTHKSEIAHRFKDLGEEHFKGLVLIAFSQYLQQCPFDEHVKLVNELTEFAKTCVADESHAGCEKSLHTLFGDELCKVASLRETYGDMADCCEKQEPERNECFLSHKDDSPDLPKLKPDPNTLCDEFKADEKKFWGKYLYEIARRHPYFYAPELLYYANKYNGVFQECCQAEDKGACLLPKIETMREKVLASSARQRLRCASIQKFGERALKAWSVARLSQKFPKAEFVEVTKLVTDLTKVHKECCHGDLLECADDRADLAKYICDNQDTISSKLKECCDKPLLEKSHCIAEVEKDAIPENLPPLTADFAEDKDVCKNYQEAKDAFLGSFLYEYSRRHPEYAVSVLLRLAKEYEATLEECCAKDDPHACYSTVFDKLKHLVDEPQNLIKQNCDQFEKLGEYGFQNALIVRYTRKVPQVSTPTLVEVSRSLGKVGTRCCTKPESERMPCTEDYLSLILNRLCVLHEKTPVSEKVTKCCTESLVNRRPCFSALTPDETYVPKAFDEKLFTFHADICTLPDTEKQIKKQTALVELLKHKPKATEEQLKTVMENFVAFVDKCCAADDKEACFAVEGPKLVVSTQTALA
Assay [11] in a line: small-molecule microarray binders of probe aXIP, primary screen, biochemical, NeuroSMM set, 635/667 nm fluorescence (AID 1119).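 Note: probe is the protein aXip251-270 applied at 1 µg/mL to compound-printed slides; binding of probe to printed compounds measured as 667 nm fluorescence plus signal to noise.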 The note with it: higher = more signal, called active from +8 up or from −8 down.
Assay [12] is described as follows: small-molecule binders of probe aNOTCH3, primary screen, biochemical, small-molecule microarray, 635/667 nm fluorescence (AID 1120).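 Note: probe is a biotin-tagged antibody raised against NOTCH3 rather than NOTCH3 protein; score merges spot fluorescence near 667 nm with spot signal to noise.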 The note with it: higher = more signal.
A short description of assay [13]: small-molecule binders of probe aNOTCH2, primary screen, biochemical, small-molecule microarray, 635/667 nm fluorescence (AID 1121).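 Note: score merges feature fluorescence read at 667 nm with its signal to noise.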 As to conditions: higher = more signal.
Assay [14] concerns the target Carbonic anhydrase 2 (Homo sapiens) (UniProt P00918). Briefly: CAII small-molecule binders, profiling panel, biochemical, small-molecule microarray, Alexa647-labelled CAII (AID 1122). As to conditions: CAII-A647 binding fluorescence, higher = more signal.
The nature of assay [15]: COS7 lysate on small-molecule microarray, probe aHis, 635 nm (AID 1123).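 Note: z-score combines 667nm fluorescence intensity with signal-to-noise per printed compound spot.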 The note with it: COS7 cell lysate, fluorescence, higher = more signal.
The nature of assay [16]: compound binding in COS7 lysate, probe aLAP1, primary screen, cell lysate, small-molecule microarray (AID 1124).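 Note: lysate comes from COS7 cells expressing LAP1 and is applied at 0.3 µg/mL; score merges spot fluorescence near 667 nm with signal-to-noise over triplicate slides.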 As to conditions: probe aLAP1, fluorescence, higher = more signal.
Another assay has as its system Sam68 (KHDRBS1). Briefly: Sam68 small-molecule binders, primary screen, biochemical, small-molecule microarray, 635 nm fluorescence (AID 1125).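 Note: score merges 667 nm channel intensity with signal to noise over triplicate slides.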 The note with it: small-molecule microarray binding, higher = more signal.
Assay [17] relates to Chordin-like protein 2 (CHRDL2). Briefly: CHRDL2 small-molecule binders, primary screen, biochemical, small-molecule microarray, 635 nm fluorescence (AID 1126).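 Note: printed compound slides probed with Chrdl2 protein at 4 µg/mL for 1 h at 4 C; score merges 667 nm emission intensity with signal to noise over three replicate slides.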 The note with it: small-molecule microarray binding, fluorescence 635 nm; higher = more signal.
Assay [18] addresses Concanavalin-A (Canavalia ensiformis) (UniProt P02866). Briefly: ConA small-molecule binders, primary screen, artefact control for SMM control protein annotation, biochemical, small-molecule microarray, Alexa647 label, 635 nm (AID 1127).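 Note: z combines 667 nm emission intensity with signal-to-noise across three replicate slides.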 As to conditions: ConA-A647 binding fluorescence, higher = more signal.

Calls of active or inactive are those of the source.

Concanavalin-A (Canavalia ensiformis), sequence (P02866 whole entry, looked up): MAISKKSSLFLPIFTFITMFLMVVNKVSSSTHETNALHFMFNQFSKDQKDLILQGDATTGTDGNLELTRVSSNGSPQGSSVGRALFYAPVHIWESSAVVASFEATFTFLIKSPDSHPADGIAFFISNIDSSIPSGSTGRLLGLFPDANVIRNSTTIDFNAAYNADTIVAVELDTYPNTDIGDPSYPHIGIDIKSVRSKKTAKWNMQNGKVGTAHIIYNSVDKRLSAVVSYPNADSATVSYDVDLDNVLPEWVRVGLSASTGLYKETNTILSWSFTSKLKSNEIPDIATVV
Torsin-1A-interacting protein 1 (Homo sapiens), sequence (Q5JTV8 whole entry, looked up): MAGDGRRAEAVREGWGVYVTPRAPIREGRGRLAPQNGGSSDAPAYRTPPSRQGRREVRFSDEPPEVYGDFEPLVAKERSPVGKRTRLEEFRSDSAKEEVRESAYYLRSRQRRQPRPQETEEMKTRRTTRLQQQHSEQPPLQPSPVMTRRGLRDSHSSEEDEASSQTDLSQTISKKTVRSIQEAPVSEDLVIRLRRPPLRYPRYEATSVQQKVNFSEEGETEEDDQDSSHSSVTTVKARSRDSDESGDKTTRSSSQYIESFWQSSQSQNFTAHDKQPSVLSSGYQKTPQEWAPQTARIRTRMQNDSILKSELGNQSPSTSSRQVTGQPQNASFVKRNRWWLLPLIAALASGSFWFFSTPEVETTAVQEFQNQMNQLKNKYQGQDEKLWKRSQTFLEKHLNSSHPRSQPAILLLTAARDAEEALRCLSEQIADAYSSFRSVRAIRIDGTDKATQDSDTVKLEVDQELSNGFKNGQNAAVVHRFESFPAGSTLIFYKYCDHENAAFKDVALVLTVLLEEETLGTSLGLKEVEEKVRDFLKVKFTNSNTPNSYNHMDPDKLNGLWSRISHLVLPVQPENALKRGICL

For `[N-]=[N+]=Nc1ccccc1[C@@H]1OC(c2ccc(OCCCO)cc2)=N[C@]1(CCS(=O)(=O)c1ccccc1)C(=O)NCc1ccccc1`, the composite z-score was 1.41 in assay [1]; 0.343 in [3]; 2.03 in [4]; 0.603 in assay [5]; 0.0338 in assay [6]; 0.0469 in [7]. The composite z-score in assay [8] turned out to be 1.6; in [9], 2.15; in assay [10], 1.9; with Albumin (Bos taurus) it was 0.976; in assay [12] it was 0.752; in assay [13] it was 0.38. For the same compound, the composite z-score in assay [14] is 0.749; in assay [15], 2.86; in [16], 0.48; with Sam68 (KHDRBS1) it was 1.29; in assay [17], -0.612; in assay [18] it was 1.11. The z-score in [2] is 0.0858. The composite Z-score in [11] was 1.08 (inactive).

For `CCOC(=O)C1=CC[C@@H](c2cccc(Br)c2)N(S(=O)(=O)c2ccc(C)cc2)[C@H]1c1ccc([N+](=O)[O-])cc1`, the composite z-score is 1.42 in assay [1]; 0.868 in assay [3]; 0.855 in assay [4]; 0.69 in assay [5]; 0.0433 in [6]; -0.138 in [7]. The composite z-score is 0.822 in assay [8]; 1.1 in assay [9]; 1.05 in [10]; 0.861 with Albumin (Bos taurus); 0.0116 in [12]; -0.0856 in assay [13]. The composite z-score in assay [14] worked out at 0.586; in assay [15], 2.45; in assay [16], 0.885; in the assay on Sam68 (KHDRBS1), 1.08; in assay [17], 0.625; in [18], 1. Further, the z-score in assay [2] is -0.802. In [11], the composite Z-score is 0.338 (inactive).

For the compound `COc1ccc(C(=O)Nc2ccc3c(c2)[C@]2(O[C@@H](CCO)[C@H]([Si](C)(C)c4ccc(OC)cc4)[C@H]2C)C(=O)N3Cc2ccccc2)cc1`, the composite z-score in [1] was 0.958; in assay [3], 0.793; in assay [4], 0.475; in assay [5] it was 0.57; in assay [6], -0.13; in [7], 0.0062. Besides, the composite z-score in [8] is -0.295; in assay [9], 0.422; in assay [10], 0.375; in the assay with Albumin (Bos taurus) it was -0.58; in assay [12], -0.242; in assay [13] it was -0.135. The composite z-score in [14] is 0.0277; in assay [15] it was -0.0175; in assay [16], -0.352; with Sam68 (KHDRBS1), 1.01; in assay [17], 0.845; in assay [18], 0.908. For the same compound, the z-score in assay [2] is -5.23. Also, the composite Z-score in assay [11] is 0.131 (inactive).

As for `COC(=O)[C@@]1(Cc2ccc(F)cc2)[C@H]2c3cc(C(=O)N(C)C)n(Cc4ccc(C)c(F)c4F)c3C[C@H]2CN1C(=O)c1ccccc1`, the composite z-score in [1] was 1.33; in [3] it was -0.0601; in assay [4], 1.61; in assay [5], 0.962; in assay [6], 0.0037; in [7] it was 0.141. Moreover, the composite z-score in assay [8] is -0.0053; in [9], 0.692; in assay [10], 0.298; with Albumin (Bos taurus) it was 0.751; in assay [12], 0.243; in assay [13] it was 0.0742. Besides, the composite z-score in assay [14] is 0.713; in assay [15], 3.15; in assay [16] it was -0.0137; in the assay with Sam68 (KHDRBS1), 1.07; in [17], -0.991; in [18], 0.879. For the same compound, the z-score in assay [2] is -1.34. Also, the composite Z-score in [11] was 0.818 (inactive).

As to `COCCCNC(=O)[C@@H]1c2ccccc2C(=O)N(Cc2cc(F)cc(C(F)(F)F)c2)[C@H]1c1ccc(CO)cc1`, the composite z-score in assay [1] was -1.6; in assay [3], -1.36; in assay [4], -0.365; in assay [5], -0.167; in [6], -0.212; in assay [7] it was -0.153. The composite z-score is -0.285 in assay [8]; -1.13 in [9]; -0.4 in assay [10]; -0.146 in the assay with Albumin (Bos taurus); -0.388 in assay [12]; -0.0826 in assay [13]. In addition, the composite z-score in assay [14] is 0.761; in assay [15] it was -0.838; in [16], -0.438; with Sam68 (KHDRBS1) it was -1.24; in [17], -1.24; in assay [18], -0.265. This compound also yielded a z-score in [2] of -0.252. Also, the composite Z-score in [11] is 0.147 (inactive).

Source of the values: PubChem BioAssay.
